Laboratory results published in PubChem BioAssay (EPA / NIEHS).
The source made the active and inactive calls. Rule for the calls: active = hit-call score of the fitted dose curve at least 0.9, where 1 is the maximum; inactive = score below 0.9.

The compounds below were run on Forkhead box O3 (FOXO3), FOXO3 (gene 2309) (assay: LTEA_HepaRG_FOXO3: Life Technologies and Expression Analysis (LTEA) Assay for Forkhead box O3 (FOXO3) using HepaRG (AID 2283459)). Conditions: mRNA level, 48 h; actives raise or lower the signal.
Method: LTEA_HepaRG is a cell based, multiplexed-readout assay that uses HepaRG, a human liver cell line, with measurements taken at 48 hours after chemical dosing on a 96-well plate.LTEA_HepaRG_FOXO3 is one of 102 assay component(s) measured in the LTEA HepaRG cell culture assay. It is a marker of Cell proliferation, survival, death.Data from the assay component LTEA_HepaRG_FOXO3 was analyzed into 1 endpoint. This assay endpoint, LTEA_HepaRG_FOXO3, was analyzed with bidirectional fitting relative to DMSO as the negative control and baseline of activity. Using a type of inducible reporter, measures of mRNA induction for gain or loss-of-signal activity can be used to understand regulation of transcription factor activity. To generalize the intended target to other relatable targets, this assay endpoint is annotated to the dna binding intended target family, where the subfamily is forkhead box protein.
A total of 1060 chemcials from the ToxCast library were tested in eight-point concentration-response experiments. Cell culture and cytotoxicity assays were conducted at Thermo Fisher Scientific's Custom Services facility (Madison, WI). A single lot of human HepaRG cells (Thermo Fisher Scientific, Frederick, MD) was used for the cell culture experiments. 96-well format collagen type I coated plates of human HepaRG cells were prepared using established methods. Briefly, cryopreserved HepaRG cells were thawed, plated at a density of approximately 100,000 cells/well in HepaRG Thaw, Plate, and General Purpose media (HPRG770, Thermo Fisher Scientific), and incubated for 48 hours. 0.5% DMSO was selected as vehicle control to balance the requisite need of DMSO in HepaRG cultures to maintain differentiation (for example, baseline metabolism, proportions of hepatocytes vs. cholangiocytes), while enabling further hepatic receptor pathway activation (for example, PXR and CAR) in response to chemical exposure. 48 hours after plating, the culture medium was replaced with HepaRG Serum-Free Incudtion Media. Cells were exposed to each test chemical in duplicate and maintained in CO2 incubators for another 48 hours. Chemical plates were thawed to room temperature and 200x concentrations of treatment groups were prepared. 8-point conentration-reponse curves were made with the highest exposure at 100 uM, followed by half-log dilutions, all in 0.5% DMSO. Each test plate contained variouse controls, induction positive controls (1mM phenobarbital), cytotoxicity positive controls ([…] aflatoxin B1), vehicle controls (0.5% DMSO), and total lysis controls (0.5% DMSO). Cell morphology images were taken using an Essen IncuCyte FLR automated microscope, with six 96-well plates imaged in about 24 minutes. Images were captured and exported and JPEG files. Spent culture media was transfered to black-well plates for the LDH assay, and remaining media was sorted at -80 C for later use. Cells were treated with RLT buffer and frozen until shipped for gene expression analysis. Total RNA was isolated from the cell suspension in 75 uL of Buffer RLT (Qiagen, Germantown, MD 20874) by Quintiles/Expression Analysis (Durham, NC) using a custom isolation procedure. Total RNA from each plate well was transferred to a preamplification plate. Fluidigm's 96.96 Dynamic ArrayTM (Fluidigm, Amsterdam, the Netherlands) technology was used for gene expression analyses by quantitative reverse transcription polymerase chain reaction (qRT-PCR, performed by Quintiles/Expression Analysis, Durham, NC)89. Standard TaqManTM Assays (Applied Biosystems/ThermoFisher Scientific, Foster City, CA) were used to assess the expression of 93 genes selected based on their selectivity and sensitivity to important hepatic receptors known to be modulated by environmental chemicals; importance in human hepatocyte functionality; and hepatotoxicity. […]
In the case of `CCCOc1nn(C(=O)NS(=O)(=O)c2ccccc2C(=O)OC)c(=O)n1C`, the outcome is reported as “inactive”.
For `CN(C)[C@@H]1C(=O)C(C(N)=O)=C(O)[C@@]2(O)C(=O)C3=C(O)c4c(O)cccc4[C@@](C)(O)[C@H]3[C@H](O)[C@@H]12`, the outcome was “inactive”.
With `CC[C@H](C)[C@H]1O[C@]2(C=C[C@@H]1C)C[C@@H]1C[C@@H](C/C=C(\C)[C@@H](O[C@H]3C[C@H](OC)[C@@H](O[C@H]4C[C@H](OC)[C@@H](NC)[C@H](C)O4)[C@H](C)O3)[C@@H](C)/C=C/C=C3\CO[C@@H]4[C@H](O)C(C)=C[C@@H](C(=O)O1)[C@]34O)O2` the outcome was “inactive”.
For `CCOP(=S)(OCC)Oc1ccc2c(C)c(Cl)c(=O)oc2c1`, the outcome was “inactive”.
In the case of `CC(C)N(C(=O)SCC(Cl)=C(Cl)Cl)C(C)C`, the outcome is reported as “inactive”.
In the case of `Cc1cc(C2CC2)nc(Nc2ccccc2)n1`, the outcome is reported as “inactive”.
For `CN(C)NC(=O)CCC(=O)O`, the outcome was “inactive”.
In the case of `CC(C)=CC1C(C(=O)OCN2C(=O)C3=C(CCCC3)C2=O)C1(C)C` (stereo not given), the outcome is reported as “inactive”.
`CC(=NC#N)N(C)Cc1ccc(Cl)nc1` was tested, and the outcome was “inactive”.
`CC(C1CC1)C(O)(Cn1cncn1)c1ccc(Cl)cc1` (stereo not given) was tested, and the outcome was “inactive”.
With `CCOP(=O)(SC(C)CC)N1CCSC1=O` (stereo not given) the outcome was “inactive”.
`FC(F)C(F)(F)OCC(Cn1cncn1)c1ccc(Cl)cc1Cl` (stereo not given) was tested, and the outcome was “inactive”.
In the case of `COP(=O)(OC)C(O)C(Cl)(Cl)Cl` (stereo not given), the outcome is reported as “inactive”.
In the case of `N#CSCSC#N`, the AC50 is reported as 84.9 µM (active).
With `CSc1nnc(C(C)(C)C)c(=O)n1N` the outcome was “inactive”.
For `S=C1NCCN1`, the outcome was “inactive”.
For `Nc1nc(N)nc(NC2CC2)n1`, the outcome was “inactive”.
For `CCCCN(CC)c1c([N+](=O)[O-])cc(C(F)(F)F)cc1[N+](=O)[O-]`, the outcome was “inactive”.
In the case of `C[N+]1(C)CCCCC1`, the outcome is reported as “inactive”.
`COP(=O)(OC)OC(Br)C(Cl)(Cl)Br` (stereo not given) was tested, and the outcome was “inactive”.
For `CCc1cccc(CC)c1N(COC)C(=O)CCl`, the outcome was “inactive”.
`COc1cccc(C(=O)NN(C(=O)c2cc(C)cc(C)c2)C(C)(C)C)c1C` was tested, and the outcome was “inactive”.
In the case of `CCOP(=S)(OCC)Oc1ccc([N+](=O)[O-])cc1`, the outcome is reported as “inactive”.
`COP(=O)(NC(C)=O)SC` (stereo not given) was tested, and the outcome was “inactive”.
`CCOP(=S)(OCC)OC(Cl)C(Cl)(Cl)Cl` (stereo not given) was tested, and the outcome was “inactive”.
`CCCSP(=O)(OCC)SCCC` was tested, and the outcome was “inactive”.
`CCc1cccc(C)c1N(C(=O)CCl)C(C)COC` (stereo not given) was tested, and the outcome was “inactive”.
With `CCC(CC)Nc1c([N+](=O)[O-])cc(C)c(C)c1[N+](=O)[O-]` the outcome was “inactive”.
In the case of `CSc1nc(NC(C)C)nc(NC(C)C)n1`, the outcome is reported as “inactive”.
`COc1ccc(C(=CC(=O)N2CCOCC2)c2ccc(Cl)cc2)cc1OC` was tested, and the outcome was “inactive”.
In the case of `C#CC(C)(C)NC(=O)c1cc(Cl)cc(Cl)c1`, the outcome is reported as “inactive”.
For `CCCSP(=O)(OCC)Oc1ccc(Br)cc1Cl` (stereo not given), the outcome was “inactive”.
For `CCCCOC(=O)[C@@H](C)Oc1ccc(Oc2ccc(C#N)cc2F)cc1`, the outcome was “inactive”.
With `CCOP(=S)(OCC)SCCSCC` the outcome was “inactive”.
In the case of `C=C(C)[C@H]1Cc2c(ccc3c2O[C@@H]2COc4cc(OC)c(OC)cc4[C@@H]2C3=O)O1`, the outcome is reported as “inactive”.
In the case of `CCNc1nc(Cl)nc(NC(C)(C)C#N)n1`, the outcome is reported as “inactive”.
With `CCOP(=S)(Oc1cnc(C(C)(C)C)nc1)OC(C)C` (stereo not given) the outcome was “inactive”.
With `O=c1ccc(=O)[nH][nH]1` the outcome was “inactive”.
For `CN(C)C(=O)Nc1cccc(C(F)(F)F)c1`, the outcome was “inactive”.
With `C#CCC1=C(C)C(OC(=O)C2C(C=C(C)C)C2(C)C)CC1=O` (stereo not given) the outcome was “inactive”.
